LmPK inh: blocks Leishmania mexicana pyruvate kinase activity; Q27686; purified LmPK, Kinase-Glo ATP luminescence, 1 h; Potency, µM (highest dose often 57.5 µM), without a hit: at the top dose activity change, negative = inhibition, actives largely listed as inhibitors; 290,000 tested, 0.37% active; note: potency is the fitted concentration of half-maximal effect
Target sequence (Q27686 whole entry, looked up): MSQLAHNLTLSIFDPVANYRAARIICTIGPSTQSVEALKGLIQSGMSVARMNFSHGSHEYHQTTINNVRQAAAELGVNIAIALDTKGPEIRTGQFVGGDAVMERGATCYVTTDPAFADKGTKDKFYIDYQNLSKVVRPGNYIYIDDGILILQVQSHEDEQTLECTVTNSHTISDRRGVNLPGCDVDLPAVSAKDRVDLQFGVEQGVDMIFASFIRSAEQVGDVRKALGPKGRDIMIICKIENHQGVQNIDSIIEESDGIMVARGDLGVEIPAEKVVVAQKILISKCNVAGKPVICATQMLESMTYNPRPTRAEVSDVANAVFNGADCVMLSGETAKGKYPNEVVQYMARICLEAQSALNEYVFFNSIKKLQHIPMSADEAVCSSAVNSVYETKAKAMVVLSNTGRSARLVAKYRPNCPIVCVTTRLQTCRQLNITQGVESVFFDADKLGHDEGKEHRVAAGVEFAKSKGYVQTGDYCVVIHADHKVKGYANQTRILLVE
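Purified LmPK (0.1 nM) with 0.5 mM PEP and 0.1 mM ADP in imidazole buffer pH 7.2 with MgCl2/KCl, 1 h at room temperature. ATP formed was read by luciferase luminescence and normalized to no-enzyme and uninhibited controls.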
Vaccinia Venus: vaccinia inhibition (Venus reporter); Vaccinia virus Venus reporter expression, fluorescence; Potency, µM (highest dose often 36.5 µM), without a hit: top-dose activity change, negative = inhibition, most hits filed as inhibitors; 330,000 tested, 0.46% active; calls by dose curve; tested in A549 cells; note: potency is the fitted concentration of half-maximal effect; nearly all actives have a fitted effect of over 30% in size
TbPYK inhibitor: T. brucei pyruvate kinase inhibition | Potency, µM (top dose mostly 76.8 µM), for the others: at the top dose activity, negative = inhibition, most hits filed as inhibitors | Q57TT1 | 410,000 tested, 0.12% active | TbPYK enzyme, Kinase-Glo Plus ATP luminescence, 45 min; note: potency is the fitted concentration of half-maximal effect; nearly all actives have a fitted effect of over 50% in size
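Assay buffer: 50 mM TEA pH 7.2, 100 mM KCl, 10 mM MgCl2, 0.05% BSA, 0.01% Tween-20. Pyruvate kinase from T. brucei plus substrate met compound, then ADP (130 uM final). Luminescence was read post 45 min RT.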
Vaccinia mCherry: inhibitors of vaccinia virus infection (mCherry reporter signal); Vaccinia virus mCherry reporter infection, fluorescence; Potency, µM (doses to about 36.5 µM), for the others: at the highest dose activity change, negative = inhibition, hits mostly inhibitors; 310,000 tested, 0.63% active; calls by dose curve; tested in A549 cells; note: potency is the fitted concentration of half-maximal effect; nearly all actives have a fitted effect of over 35% in size
HCMV antiviral: blocks human cytomegalovirus replication | 410,000 tested, 4.5% active | HFF cells, HCMV-luciferase reporter, 72 h; hits give low values | activity change, negative = inhibition, % at 57.5 µM; in the data active = activity change below about -60%; inconclusive = no clear call, values can overlap the other calls; inactive = above about -39%
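Two compound doses tested in HFFs infected with HCMV-luciferase, MOI 1 PFU/cell, 72 h at 37C. Lysate luminescence read with OneGlo; data normalized against buffer-only and 10uM Salinomycin inhibitor controls.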
Numbers without * were called inactive; i = inactive; ? = inconclusive; . = no result given; ! = not confirmed by another sample; [ ] = dose if it differs, or a comment. In the library only some 5% were active in any assay of this set; here they are far more common. Unless noted, calls come from the whole dose curve; as a rule, active = well fitted curve in the direction sought with a large enough effect; inconclusive = small, poorly fitted or top-dose-only effect, or another doubt; inactive = no such curve, though single readings can be large; an effect the other way counts as inactive or inconclusive. % is set by controls: 0 for no effect and ±100 for the full control effect.

SMILES	LmPK inh	Vaccinia Venus	TbPYK inhibitor	Vaccinia mCherry	HCMV antiviral
Cc1cccc(/C=N/NC(=O)Cc2ccc(Cl)cc2)c1O	-1%	.	-4%	.	-89*
COc1ccc(S(=O)(=O)N[C@@H](CSCc2ccccc2)C(=O)O)cc1	-10%	-13%	2%	-7%	4
CC1Sc2n(c3ccccc3[n+]2C)N=C1c1ccccc1 (stereo unspecified)	-1%	-13%	1%	-1%	-97*
O=C(CCCCCN1C(=O)CCC1=O)Nc1ncn[nH]1	-1%	-9%	-7%	.	-103*
CCCC(O)(CCC)C(=O)NN(C(=O)CCl)c1ccccc1	3%	.	1%	.	-81*
CNC(=S)n1cnc(N)n1	-5%	-17%	4%	-27%	-65*
C(=C\c1ccc2ccccc2n1)/c1ccccc1	13µM*	?	-15%	5µM*	36
O=C(Nc1nc2ccccc2s1)c1ccc([N+](=O)[O-])o1	-2%	.	-4%	.	?
COc1ccccc1C(=O)Nc1ccnn1C1CCN(Cc2ccccc2OCCO)CC1	7%	?	-2%	-17%	5
O=C(CCS(=O)(=O)c1nc(-c2cccs2)cc(C(F)(F)F)n1)Nc1cccc(O)c1	.	-16%[7.34 µM]	-17%	-19%[7.34 µM]	-99*
CC(Sc1nc(NC(C)(C)C)nc(N(C)C)n1)C(=O)Nc1ccccc1 (stereo unspecified)	-5%	-5%	2%	i	-61*
S=C(NCc1ccco1)Nc1ccc(Cl)cc1Cl	0%	-9%	-5%	-18%	-74*
O=S(=O)(Nc1ccc2nc(C(F)(F)F)[nH]c2c1)c1ccccc1	0%	-25%	-2%	-12%	?
COc1ccccc1NC(=O)N1CCN(c2nnc(C)c3c(C)n(-c4ccc(Cl)cc4)nc23)CC1	.	?	-9%	?	-2
CC(=O)[O][Hg][c]1ccccc1	.	?	?	20µM*	.
Cc1ccc(NC(=O)Cn2c(=O)c(C)nc3ccccc32)cc1	0%	3%	0%	-3%	-28
O=C(Nc1ccc(C(=O)N2CCCCC2)cc1)c1nsc2ccccc12	.	-2%	?	-7%	-7
COc1ccc2c(c1)C(n1ccc3ccccc31)C(=O)N2Cc1ccc(C(C)C)cc1 (stereo unspecified)	.	.	.	.	18
NNc1nc(-c2ccccc2)cc(-c2ccccc2O)n1	2%	.	-2%	.	13
Cc1c(NC(=O)CN2C(=O)NC3(CCCC3)C2=O)c(=O)n(-c2ccccc2)n1C	6%	-15%	1%	i	-101*
S=C(NCc1ccc2c(c1)OCO2)NC1CCN(Cc2ccccc2)CC1	1%	-8%	5%	?	-78*
Cc1cc(C)cc(Nc2nc3ccccc3c(=O)[nH]2)c1	0%	-20%	1%	-10%	?
CC1(C)CC(=O)C2=C(C1)N=C1SCCC(=O)N1C2c1ccccc1 (stereo unspecified)	7%	-15%	-4%	i	21
CCN(CC)c1ccc(/C=C2\CCC(/C=C(\C#N)C(=O)Nc3ccccc3F)=C2N2CCOCC2)cc1	11µM*	.	-19%	.	-20
CC(=O)N1c2c(cc(Br)cc2S(=O)(=O)Nc2ccc(OC(F)(F)F)cc2)CC1C (stereo unspecified)	.	-13%	-1%	-3%	-82*
SMILES	LmPK inh	Vaccinia Venus	TbPYK inhibitor	Vaccinia mCherry	HCMV antiviral
COc1ccc(CCNC(=O)CN2C(=O)COc3ccc(S(=O)(=O)N4CCCC4)cc32)c(OC)c1	-1%	-16%	4%	-17%	-63*!
CC1OC(OC2CCC3(C)C(CCC4C3CC(O)C3(C)C(C5=CC(=O)OC5)CCC43O)C2)CC(O)C1OC1CC(O)C(OC2CC(O)C(OC3OC(CO)C(O)C(O)C3O)C(C)O2)C(C)O1 (stereo unspecified)	.	.	0%	.	.
CC(=O)N1CCc2c(sc(NC(=O)C3COc4ccccc4O3)c2C(N)=O)C1 (stereo unspecified)	-2%	-23%	-12%	-24%	37
CCOc1cc(S(=O)(=O)n2c(C)nc3ccccc32)ccc1F	3%	-28%	9%	.	19
Clc1ccc(-c2nn3c(C4COc5ccccc5O4)nnc3s2)cc1 (stereo unspecified)	2%	.	-8%	.	-99*
CC1=C(C(=O)OC(C)C)C(c2ccsc2)NC(=O)N1C (stereo unspecified)	8%	.	-3%	.	-17
Cc1ccc(-c2onc(C)c2C)cc1S(=O)(=O)NC1CCC(C)CC1 (stereo unspecified)	.	-21%	2%	-20%	-67*
O=C(Cn1cnc2ccccc21)N/N=C/c1ccccc1	2%	.	0%	.	12
CCN(CC)C(=O)c1cc(S(=O)(=O)N2CCCCC2)c[nH]1	-1%	-12%	5%	-11%	0

Compound activity from PubChem BioAssay.
